Data on seven compounds can be found in PubChem BioAssay (NCATS).

Results filed as inconclusive are left out. Active and inactive are the calls of the source. Unless noted, the call rests on the fitted dose curve; in most records, active means well fitted curve in either direction with a large enough effect (not every such curve was filed as active); inconclusive means small, poorly fitted or top-dose-only effect, or another doubt; inactive means flat fitted curve, though single readings scatter.

Assay [1] can be described thus: AP1 Signaling Pathway (AID 357). Further: on the % scale 0 is the no-effect control and ±100 the full control effect. As to conditions: ME-180 AP-1-bla reporter, EGF-induced, beta-lactamase ratio, 5 h; at 7.69 µM (top of the series) unless noted. The gist of the method: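 AP-1-bla ME-180 cells with beta-lactamase reporter under AP-1 response element, stimulated with EC50 EGF; compounds titrated, 5 hours at 37 degrees Celsius. CCF4 read at 460/530 nm ratio; positive and negative modulators judged by AC50.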

The target in assay [2] is Cytochrome P450 1A2 (Homo sapiens) (UniProt P05177). Briefly: p450-cyp1a2 (AID 410; calls by dose curve; further: potency means the concentration at half of the fitted maximal effect;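 on activity change, negative = inhibition: -100% = full effect of reference inhibitor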). The gist of the method: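 Inhibition was calculated relative to 57 uM furafylline (full inhibition). The reaction used human CYP1A2 at 20nM with Luciferin-ME at its Km, 100uM, driven by an NADPH-regenerating system for 60 min at room temperature.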
A short description of assay [3]: Stat Signaling Pathway (AID 446).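 Further: ME-180 cervical cancer cells given 40 pM IL-6 alongside compound; SIE-controlled beta-lactamase reporter measured as 460/530 nm FRET emission ratio; on the % scale 0 is the no-effect control and ±100 the full control effect.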 As to conditions: ME-180 SIE beta-lactamase reporter, IL-6 stimulated, 5 h; at 7.69 µM (top of the series) unless noted. An outline of the steps: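 ME-180 SIE-bla cells; overnight plating; cpd + IL-6 40 pM, 5 h, 37 C; LiveBLAzer 2.5 h RT; 460/530 nm emission ratio. Normalized to 300 pM IL-6 and 125 nM JAK inhibitor controls.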
Assay [4] deals with Glucocorticoid receptor (Homo sapiens) (UniProt P04150). Put plainly: GR-EFC Redistribution (AID 451; calls by dose curve; further: potency means the concentration at half of the fitted maximal effect). The conditions noted are these: CHO-K1 GR-EFC translocation, beta-gal luminescence, 2 h. The gist of the method: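 Translocation of GR-ED fusion to nuclear EA restores b-gal, read by luminescence after 1 h room-temperature detection. Engineered CHO-K1 biosensor cells, 1,000/well, exposed 2 h at 37 C to titrations up to 46 uM final.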

The target of assay [5] is Mitogen-activated protein kinase 10 (Mus musculus) (UniProt Q61831). Put plainly: JNK3 AlphaScreen Assay (AID 530).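 Further: kinase came from lysate of stimulated human HepG2 cells; signal reports phosphorylation of biotinylated GST-cJun 1-79 at Ser73 with 10 µM ATP; on the % scale 0 is the no-effect control and ±100 the full control effect.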 An outline of the steps: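 Room-temperature AlphaScreen kinase assay; pre-activated HepG2 lysate as JNK3 source, biotin-GST-cJun(1-79) substrate, 10 uM ATP, compound 15 min preincubation.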
Assay [6] deals with 3',5'-cyclic-AMP phosphodiesterase 4B (Homo sapiens) (UniProt Q07343). Put plainly: qHTS Assay for Inhibitors of PDE-IV (AID 607; active means well fitted activation curve with a large enough effect in the main read-out, with a control signal flat, not every such curve was filed as active; further: % of control where 0% means no effect). The gist of the method: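 ACTOne HEK293 cells carry a modified cAMP-gated CNG channel and express endogenous PDE4; plated 1000 cells/well, compounds up to 22.9 uM final. Membrane-potential dye fluorescence (ex 535/em 590) was read; parental cells received 10 uM forskolin + 100 uM RO 20-1724.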

Assay [7] in a line: qHTS Assay for Lipid Storage Modulators (AID 1519; calls by dose curve). The conditions noted are these: Drosophila S3 cells, BODIPY lipid droplet/cell ratio, laser cytometry, cells loaded with oleic acid; for activity change, negative = inhibition: at 57.5 µM (top of the series). An outline of the steps: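 Cells seeded at 5,000 per well were treated with compounds over a concentration series and loaded with oleic acid (400 uM, as added). Lipid droplet fluorescence (488 nm excitation, 500-530 nm channel) was read by laser-scanning cytometry and normalized to 20 uM Triacsin C.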

Assay [8] is described as follows: Primary qHTS for small molecule stabilizers of the endoplasmic reticulum resident proteome: Secreted ER Calcium Modulated Protein (SERCaMP) assay (AID 1508630; active means well fitted curve in the direction sought with a large enough effect; an effect the other way counts as inactive or inconclusive; further: on the % scale 0 is the no-effect control and ±100 the full control effect). The gist of the method:
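GLuc-SERCaMP-expressing SH-SY5Y cells, pretreated 16 h with compound, are challenged with thapsigargin to empty ER calcium stores; after 4 h, coelenterazine is added directly to the medium and luminescence is imaged.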

The nature of assay [9]: NFAT Signaling Pathway (AID 444). As to conditions: Jurkat NFAT-bla M1, carbachol, beta-lactamase ratio, 5 h; at 7.69 µM (top of the series) unless noted. An outline of the steps: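 Read-out: CCF4 FRET ratio (460 nm/530 nm) after 1 h RT dye loading, used for %activity and AC50 from titration series. Cells: Jurkat NFAT-β-lactamase/M1 line, treated with compound plus 1 uM carbachol for 5 h, 37 °C.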

Assay [10] concerns the target Glucocorticoid receptor (Homo sapiens) (UniProt P04150). Put plainly: GR-GFP Redistribution (AID 450;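 active means compounds whose dose series gives a full or clear partial fitted curve of increased nuclear translocation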; further: potency means the concentration at half of the fitted maximal effect). As to conditions: U2OS GR-GFP nuclear translocation, laser cytometry, 2 h.
Assay [11] deals with Cytochrome P450 3A4 (Homo sapiens) (UniProt P08684). Put plainly: qHTS Assay for Activators of Cytochrome P450 3A4 (AID 885; active means well fitted curve in the direction sought with a large enough effect; an effect the other way counts as inactive or inconclusive; further: nearly all actives have a fitted effect of over 65% in size). The gist of the method: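 20nM CYP3A4 + 25uM Luciferin-PPXE (=KM), 200mM KPO4; cpd 10 min RT; NADPH regen, 60 min RT; stop w/ detection buffer, 20 min; luminescence. Normalized to 57 uM ketoconazole.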
Assay [12] addresses Ubiquitin carboxyl-terminal hydrolase 1 (Homo sapiens) (UniProt O94782). Put plainly: Inhibitors of USP1/UAF1: Pilot qHTS (AID 504865; active means well fitted curve in the direction sought with a large enough effect; an effect the other way counts as inactive or inconclusive;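 further: rhodamine fluorescence freed from ubiquitin-rhodamine substrate followed over time; top concentration of the series differs between compounds; on the % scale 0 is the no-effect control and ±100 the full control effect; nearly all actives have a fitted effect of over 35% in size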). An outline of the steps: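 USP1/UAF1 complex at 1 nM preincubated 15 min at room temperature with compound, then Ub-Rho substrate added at 150 nM final. Fluorescence (480/540 nm) read kinetically in 50 mM HEPES pH 7.8, 0.5 mM EDTA, 1 mM TCEP, 0.1 mg/ml BSA, 0.01% Tween-20.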

[13] abbreviates: measured here: cell count channel max response.
Where [14] appears, read: measured here: lipid channel max response.

Chain of 3',5'-cyclic-AMP phosphodiesterase 4B (Homo sapiens) (Q07343 whole entry, looked up): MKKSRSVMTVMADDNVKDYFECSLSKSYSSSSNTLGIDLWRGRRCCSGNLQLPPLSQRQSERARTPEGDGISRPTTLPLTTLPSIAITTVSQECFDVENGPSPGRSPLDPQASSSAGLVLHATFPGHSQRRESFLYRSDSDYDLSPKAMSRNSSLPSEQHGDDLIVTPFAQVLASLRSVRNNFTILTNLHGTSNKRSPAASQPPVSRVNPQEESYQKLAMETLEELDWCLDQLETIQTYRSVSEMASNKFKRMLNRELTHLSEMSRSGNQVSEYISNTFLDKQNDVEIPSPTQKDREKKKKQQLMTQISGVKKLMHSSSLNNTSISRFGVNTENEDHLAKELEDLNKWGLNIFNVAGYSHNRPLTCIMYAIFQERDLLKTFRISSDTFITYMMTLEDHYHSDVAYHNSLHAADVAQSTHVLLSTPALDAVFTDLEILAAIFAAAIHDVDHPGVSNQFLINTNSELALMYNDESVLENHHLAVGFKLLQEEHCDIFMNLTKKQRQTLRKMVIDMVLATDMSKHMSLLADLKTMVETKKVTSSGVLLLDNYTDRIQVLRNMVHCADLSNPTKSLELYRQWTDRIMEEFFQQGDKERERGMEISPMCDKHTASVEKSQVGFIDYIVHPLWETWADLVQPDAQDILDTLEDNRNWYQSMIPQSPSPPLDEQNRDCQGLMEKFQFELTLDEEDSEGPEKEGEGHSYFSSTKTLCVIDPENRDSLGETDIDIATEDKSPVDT
Chain of Cytochrome P450 1A2 (Homo sapiens) (P05177 whole entry, looked up): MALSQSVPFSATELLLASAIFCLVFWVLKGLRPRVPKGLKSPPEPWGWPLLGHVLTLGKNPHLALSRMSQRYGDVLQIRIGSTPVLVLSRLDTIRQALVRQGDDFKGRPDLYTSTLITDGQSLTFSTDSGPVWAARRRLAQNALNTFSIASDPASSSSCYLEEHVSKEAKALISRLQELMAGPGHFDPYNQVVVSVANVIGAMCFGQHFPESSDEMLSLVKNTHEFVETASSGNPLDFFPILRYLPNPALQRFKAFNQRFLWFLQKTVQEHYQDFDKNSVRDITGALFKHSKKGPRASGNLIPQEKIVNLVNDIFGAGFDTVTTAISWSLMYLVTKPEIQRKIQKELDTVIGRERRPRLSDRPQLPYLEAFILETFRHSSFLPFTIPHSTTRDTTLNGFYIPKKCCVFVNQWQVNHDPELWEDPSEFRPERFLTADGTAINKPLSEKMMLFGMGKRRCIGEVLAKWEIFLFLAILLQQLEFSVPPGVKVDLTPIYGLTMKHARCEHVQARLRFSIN
Chain of Glucocorticoid receptor (Homo sapiens) (P04150 whole entry, looked up, the tested form may be a part): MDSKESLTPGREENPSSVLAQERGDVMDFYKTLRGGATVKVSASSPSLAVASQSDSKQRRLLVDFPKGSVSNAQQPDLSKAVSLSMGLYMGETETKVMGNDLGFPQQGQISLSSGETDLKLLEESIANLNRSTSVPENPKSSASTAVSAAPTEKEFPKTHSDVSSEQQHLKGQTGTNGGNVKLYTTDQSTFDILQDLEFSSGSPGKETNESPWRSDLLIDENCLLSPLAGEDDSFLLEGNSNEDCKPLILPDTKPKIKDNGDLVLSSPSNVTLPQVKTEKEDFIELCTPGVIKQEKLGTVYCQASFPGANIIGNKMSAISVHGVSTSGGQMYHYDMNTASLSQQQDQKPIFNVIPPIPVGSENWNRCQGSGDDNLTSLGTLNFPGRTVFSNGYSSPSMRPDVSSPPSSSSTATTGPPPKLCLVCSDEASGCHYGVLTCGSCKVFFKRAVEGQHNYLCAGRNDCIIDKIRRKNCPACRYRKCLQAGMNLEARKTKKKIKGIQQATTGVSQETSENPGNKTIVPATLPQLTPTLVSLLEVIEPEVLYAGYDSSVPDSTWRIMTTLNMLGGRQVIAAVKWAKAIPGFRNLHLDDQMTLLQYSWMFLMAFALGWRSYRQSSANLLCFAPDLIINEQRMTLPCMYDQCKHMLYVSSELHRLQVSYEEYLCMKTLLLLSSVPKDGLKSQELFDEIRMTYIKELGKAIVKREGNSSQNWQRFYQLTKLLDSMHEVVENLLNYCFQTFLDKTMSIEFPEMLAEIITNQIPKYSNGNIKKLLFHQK
Chain of Cytochrome P450 3A4 (Homo sapiens) (P08684 whole entry, looked up): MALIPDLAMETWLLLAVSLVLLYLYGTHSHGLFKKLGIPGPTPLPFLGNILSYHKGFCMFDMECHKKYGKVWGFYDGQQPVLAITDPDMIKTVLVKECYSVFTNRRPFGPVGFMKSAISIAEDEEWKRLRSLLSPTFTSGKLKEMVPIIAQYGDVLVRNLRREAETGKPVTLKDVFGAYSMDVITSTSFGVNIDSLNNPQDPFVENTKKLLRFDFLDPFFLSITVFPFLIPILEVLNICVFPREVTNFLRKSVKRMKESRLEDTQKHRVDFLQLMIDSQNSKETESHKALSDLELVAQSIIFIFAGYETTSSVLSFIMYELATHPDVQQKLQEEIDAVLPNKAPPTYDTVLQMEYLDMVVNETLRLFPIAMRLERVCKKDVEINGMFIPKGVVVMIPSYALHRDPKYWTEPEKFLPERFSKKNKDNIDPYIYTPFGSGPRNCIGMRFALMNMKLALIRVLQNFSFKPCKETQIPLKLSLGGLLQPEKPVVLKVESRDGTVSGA
Chain of Ubiquitin carboxyl-terminal hydrolase 1 (Homo sapiens) (O94782 whole entry, looked up): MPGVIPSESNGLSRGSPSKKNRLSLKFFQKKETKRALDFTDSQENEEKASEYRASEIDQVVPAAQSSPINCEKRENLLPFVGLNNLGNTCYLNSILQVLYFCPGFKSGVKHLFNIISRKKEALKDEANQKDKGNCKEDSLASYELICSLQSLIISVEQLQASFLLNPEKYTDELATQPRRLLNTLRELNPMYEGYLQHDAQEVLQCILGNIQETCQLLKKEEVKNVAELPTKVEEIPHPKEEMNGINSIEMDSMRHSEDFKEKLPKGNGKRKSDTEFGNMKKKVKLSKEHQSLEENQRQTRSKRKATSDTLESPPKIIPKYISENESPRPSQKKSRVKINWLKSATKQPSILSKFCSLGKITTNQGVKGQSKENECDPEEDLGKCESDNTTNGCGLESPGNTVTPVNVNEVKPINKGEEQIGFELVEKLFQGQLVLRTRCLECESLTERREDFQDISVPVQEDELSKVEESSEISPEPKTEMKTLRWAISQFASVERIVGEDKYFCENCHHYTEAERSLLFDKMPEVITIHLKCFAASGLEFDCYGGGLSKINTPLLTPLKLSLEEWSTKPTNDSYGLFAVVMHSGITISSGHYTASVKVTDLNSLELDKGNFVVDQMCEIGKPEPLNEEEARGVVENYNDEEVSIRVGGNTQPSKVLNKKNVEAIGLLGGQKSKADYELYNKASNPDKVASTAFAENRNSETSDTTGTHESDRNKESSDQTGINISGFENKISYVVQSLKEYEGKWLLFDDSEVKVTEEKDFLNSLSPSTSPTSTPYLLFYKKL

Take `Cn1cccc1C(=O)N1CCC[C@@]2(CCN(C(c3ccccc3)c3ccccc3)C2)C1`: the activity change, negative = inhibition in assay [1] was 0.163% (inactive); in [7] it was 0.948% (inactive). Further, the Potency in assay [2] was 20 µM (active); in assay [4], > 46 µM (inactive). Besides, the activity, negative = inhibition in assay [3] was 9.39% (inactive). Further, the Potency entry in [5] and in [6] was “inactive” in each case. Besides, the max response in [7] (setting [13]) is 10.5%; in assay [7] (setting [14]) it was 14.1%. Besides, in assay [8], the result was inactive.
For `Cc1cnc(CNc2cc(-c3ccoc3)ncn2)cn1`, the activity change, negative = inhibition in [1] was -2.94% (inactive); in assay [9] it was 1.34% (inactive); in [7] it was 3.62% (inactive). Also, the Potency in assay [2] was 25.1 µM (active); in assay [10], > 46 µM (inactive); in assay [4], > 46 µM (inactive). Moreover, in assay [3], the activity, negative = inhibition is -9.44% (inactive). Also, the Potency entry in [5] and in assay [6] was “inactive” in each case. In addition, the max response stood at 9.95% in assay [7] (setting [13]) and 14.7% in assay [7] (setting [14]). The outcome in [8] was inactive.
Turning to `COCC(=O)N1CCC[C@@]2(CCN(c3ccccc3)C2)C1`, the activity change, negative = inhibition in assay [1] is -8.85% (inactive); in assay [9] it was -13.7% (inactive); in assay [7], -2.7% (inactive). For the same compound, the activity, negative = inhibition in assay [3] was 8.14% (inactive). Moreover, in [4], the Potency was > 46 µM (inactive). Further, the Potency entry in [5] and in [6] was “inactive” in each case. Moreover, the figures for the max response in assay [7] (setting [13]) and in assay [7] (setting [14]) were 17.9% and 18%, respectively. Besides, the result in assay [8] was inactive.
Consider `O=C(c1cc(C(F)(F)F)cc(C(F)(F)F)c1)N1CCC2(CC1)CN(c1ccncc1)C2`, for which the activity change, negative = inhibition in [1] is 13% (inactive); in assay [7], 2.27% (inactive). In [2], the Potency result was “inactive”. Further, the activity, negative = inhibition in assay [3] was 3.13% (inactive). Further, the Potency in assay [4] was > 46 µM (inactive). Also, the max response was -2.54% in [7] (setting [13]) and 0.518% in [7] (setting [14]). Further, in [8], the outcome was inactive.
For the compound `CC(=O)N1CCC[C@@]2(CCN(Cc3nccs3)C2)C1`, the activity change, negative = inhibition is 1.66% (inactive) in [1], 8.54% (inactive) in [9] and 6.81% (inactive) in [7]. Also, the Potency entry in assay [2], in [5] and in [11] was “inactive” each time. Further, the activity, negative = inhibition in assay [3] is 4.24% (inactive). For the same compound, the Potency in [4] is > 46 µM (inactive). Further, the figures for the max response in [7] (setting [13]) and in assay [7] (setting [14]) were 16.2% and 26.9%, respectively. Moreover, the outcome in assay [8] was inactive.
For the compound `CC(=O)N1CCC[C@@]2(CCN(C(=O)Nc3cccc(C#N)c3)C2)C1`, the activity change, negative = inhibition in assay [1] was -7.34% (inactive); in assay [9] it was 23.9% (inactive); in [7], 2.15% (inactive). Also, in assay [3], the activity, negative = inhibition was 7.98% (inactive). Moreover, the Potency in [4] is > 46 µM (inactive). For the same compound, the Potency entry in assay [5] and in [6] was “inactive” each time. Also, the max response in [7] (setting [13]) is -7.31%; in [7] (setting [14]) it was -0.637%. For the same compound, the result in assay [8] was inactive.
For `COc1ccc(CNc2cc(-c3ccccc3CN(C)C)ncn2)c(OC)c1`, the activity change, negative = inhibition was -0.546% (inactive) in [1] and 3.53% (inactive) in [7]. Also, the results for the Potency in [2], in assay [10] and in assay [4] were 15.8 µM (active), > 46 µM (inactive) and > 46 µM (inactive), respectively. In addition, in assay [3], the activity, negative = inhibition is 10.5% (inactive). Also, the Potency result in assay [5], in assay [6], in assay [11] and in [12] was “inactive” each time. Also, the max response was found to be 8.17% in [7] (setting [13]) and 12.8% in assay [7] (setting [14]). In addition, the result in [8] was inactive.
